# Screening data (PubChem)
# KB-V1 MDR tox: kills drug-selected multidrug resistant KB-V1 cells; KB-V1 MDR cells viability, CellTiter-Glo, 72 h; AID 1347076; 3.4% of 400,000 active; Potency, µM (titrated, usually from 46.1 µM), actives largely listed as cytotoxic; note: % is set by controls: 0 for no effect and ±100 for the full control effect; nearly all actives have a fitted effect of over 60% in size
#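 Following 72 h at 37 degrees C with compound, KB-V1 cell viability was read by CellTiter-Glo luminescence, medium being phenol-red-free DMEM plus 10% FBS; concentration-response parameters came from normalized, curve-fitted qHTS data.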
# RORg inh: inhibitors of mouse ROR gamma transcriptional activity. P51450. Drosophila S2 Gal4-RORgamma UAS-luciferase reporter, 20 h. Potency, µM (top dose mostly 53.6 µM), without a hit: at the highest dose activity change, negative = inhibition, usual class: inhibitors. 5.4% of 310,000 active; note: % is set by controls: 0 for no effect and ±100 for the full control effect; nearly all actives have a fitted effect of over 60% in size
# Target sequence (P51450 whole entry, looked up, the tested form may be a part): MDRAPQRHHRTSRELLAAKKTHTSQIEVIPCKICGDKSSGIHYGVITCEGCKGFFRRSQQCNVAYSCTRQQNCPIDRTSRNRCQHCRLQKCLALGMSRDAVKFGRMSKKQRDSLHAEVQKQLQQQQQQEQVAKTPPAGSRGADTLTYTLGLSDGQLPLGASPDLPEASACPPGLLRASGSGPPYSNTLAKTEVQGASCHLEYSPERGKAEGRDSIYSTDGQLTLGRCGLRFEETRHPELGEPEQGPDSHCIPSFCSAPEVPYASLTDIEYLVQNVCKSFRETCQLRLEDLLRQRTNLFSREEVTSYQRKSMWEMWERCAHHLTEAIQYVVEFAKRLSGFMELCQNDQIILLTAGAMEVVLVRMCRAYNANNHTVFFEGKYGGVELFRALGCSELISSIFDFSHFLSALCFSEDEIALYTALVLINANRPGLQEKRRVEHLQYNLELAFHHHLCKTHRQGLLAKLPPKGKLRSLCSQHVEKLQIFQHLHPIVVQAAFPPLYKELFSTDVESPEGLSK
#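 Read-out: Photinus luciferase luminescence; inhibitors lower reporter signal. Insect Schneider cells with Gal4-ROR gamma fusion under metallothionein promoter, UAS reporter; 700 uM final copper sulfate induction, 20 hr, ambient temperature.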
# SW480 rereplic: induces DNA re-replication in SW480 colon adenocarcinoma cells | SW480 DNA re-replication, Hoechst DNA content imaging, 48 h | Potency, µM (top dose mostly 46.1 µM), without a hit: at the highest dose re-replication activation, hits mostly activators | 1.8% of 340,000 active; note: % of control where 0% means no effect; nearly all actives have a fitted effect of over 55% in size
#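 Compounds, transferred as 23 nL by pin tool, were incubated with cells for 48 hr; DNA content per nucleus was then quantified by Hoechst staining and fluorescence plate imaging.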
# KB-3-1 cytotox: kills parental KB-3-1 adenocarcinoma cells; AID 1347075; KB-3-1 viability, CellTiter-Glo ATP luminescence, 72 h; 1.4% of 400,000 active; Potency, µM (titrated, usually from 46.1 µM), hits mostly cytotoxic; note: % is set by controls: 0 for no effect and ±100 for the full control effect; nearly all actives have a fitted effect of over 60% in size
#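 72 h, 37 °C compound treatment of KB-3-1 parental cells; CellTiter-Glo added, 10 min, luminescence read. Data corrected against DMSO-only plates and normalized before curve fitting.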
# MCF10A rerep: DNA re-replication induction in MCF 10a cells; Potency, µM (highest dose often 46.1 µM), inactives show at the top dose activity, positive = re-replication, hits mostly activators; MCF 10A DNA re-replication, Hoechst nuclear intensity, 48 h; 2.9% of 350,000 active; AID 624296; note: % of control where 0% means no effect; nearly all actives have a fitted effect of over 50% in size
# Gal4-VP16 FLuc: inhibits Gal4-VP16 luciferase reporter, ROR gamma counter-screen; Drosophila S2 Gal4-VP16 UAS-luciferase, luminescence, 20 h; Potency, µM (titrated, usually from 53.6 µM), for inactives: at the top dose activity, negative = inhibition, actives largely listed as inhibitors; 3.5% of 310,000 active; AID 2546;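 note: Gal4-VP16 expression switched on by copper sulfate through the metallothionein promoter; % is set by controls: 0 for no effect and ±100 for the full control effect; nearly all actives have a fitted effect of over 50% in size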
# * marks the source's active call; other numbers are inactive results; i = inactive; ? = inconclusive; · = not tested or not shown; [ ] = another dose, or the depositor's remark. Only some compounds are listed: those with a hit (about 10% of all), similar ones and a draw of the others. Calls come from the whole dose curve; as a rule, active = well fitted curve in the direction sought with a large enough effect; inconclusive = small, poorly fitted or top-dose-only effect, or another doubt; inactive = no such curve, though single readings can be large; an effect the other way counts as inactive or inconclusive. Potency is the fitted concentration of half-maximal effect.
SMILES,KB-V1 MDR tox,RORg inh,SW480 rereplic,KB-3-1 cytotox,MCF10A rerep,Gal4-VP16 FLuc
O=C(NCc1ccco1)Nc1nnc([C@H]2C[C@H](O)[C@@H](CO)O2)s1,i,·,·,i,·,·
COc1ccc(Cl)cc1C(=O)Nc1ccc(NC(C)=O)cc1,i,3%,-27%,i,-7%,3%
COC(=O)[C@@]1(Cc2ccc(OC)cc2)[C@H]2c3cc(C(=O)N(C)C)n(Cc4ccc(C(F)(F)F)nc4)c3C[C@H]2CN1C(=O)c1ccccc1,·,?,·,·,·,-3%
NNc1nc(-c2ccccc2)c2cc(Cl)ccc2n1,i,13µM*,-53%,i,10µM*,-24%
CN(C)c1ccc(/C=N/NC(=O)c2nnn(-c3nonc3N)c2CN(C)c2ccccc2)cc1,i,-41%,9.2µM*,i,12µM*,-10%
COCc1cccc(-c2csc(C(C)(O)c3cccc(F)c3)n2)c1 (centres undefined),i,·,·,i,·,·
COc1ccc(Nc2ncnc3onc(C)c23)cc1Cl,?,·,·,i,·,·
c1ccc(-n2cnc3cc(NCc4cccs4)ccc32)cc1,10µM*,?,13µM*,?,?,-11%
COc1ccc(Cl)cc1NC(=O)c1ncn(-c2ccccc2)n1,i,·,·,i,·,·
Cc1ccc(C(=O)NCc2ccccn2)cc1NC1=NC2CS(=O)(=O)CC2S1 (centres undefined),i,-35%,-16%,i,5%,-1%
COc1ccc([C@H]2/C=C\CN(C(=O)C3CC3)[C@@H](C)C(=O)N2Cc2ccc(F)cc2)cc1,i,·,-2%,i,-4%,·
CN1CCN(C(=O)C[C@@H]2CC[C@@H]3[C@H](COC[C@@H](O)CN3Cc3cccc(Cl)c3)O2)CC1,i,·,·,i,·,·
Cc1cccc(Nc2nc(-c3ccccc3)c(C(=O)Nc3cccnc3)s2)c1,?,-12%,16µM*,?,23µM*,?
CCCc1nc2ccccc2c(=O)n1/N=C/c1ccccc1O,16µM*,2.5µM*,?,i,?,10µM*
O=Nc1c(O)n(Cc2ccc(Cl)cc2)c2ccccc12,i,?,13%,i,?,11µM*
O=C1N/C(=N\N=C\c2ccccn2)SC1Cc1cccc(SC(F)F)c1 (centres undefined),3.7µM*,1.8µM*,?,?,?,3.2µM*
Cc1ccc(-n2c(SCC(=O)Nc3cccc(S(N)(=O)=O)c3)nc3ccccc32)cc1,i,40%,17%,15µM*,16µM*,-18%
Cc1cc(Cl)nc(-n2nc(C)cc2C)n1,i,3.5µM*,-5%,i,3%,13µM*
Cc1ccc(Nc2ncc(C(=O)N3CCN(c4ccc(F)cc4)CC3)c3ccccc23)cc1Cl,i,·,·,i,·,·
O=c1[nH]c(CN2CCN(c3ccccc3O)CC2)nc2scc(-c3ccccc3Cl)c12,i,-6%,-22%,?,20%,1%
O=C(N/N=C/c1cc(Br)ccc1O)C(=O)Nc1ccccc1OC(F)(F)C(F)F,?,0.79µM*,?,?,?,2.8µM*
Cc1ccc(NC(=O)CSc2nnc(-c3ccc([N+](=O)[O-])cc3)o2)c(C)c1,i,·,·,i,·,·
CCCCC(=O)N1CCc2cc(OC)c(OC)cc2C1COc1ccc(C(=O)OCC)cc1 (centres undefined),?,·,·,i,·,·
CCN(Cc1nc2ccccc2c(=O)[nH]1)C(=O)c1cc2c(s1)CCCCC2,?,·,3%,i,?,·
c1ccc2oc(C3=NNC(=NC4CC4)SC3)cc2c1,i,3.5µM*,?,9.2µM*,12µM*,11µM*
Cc1ccoc1C(=O)Nc1ccc(CC(=O)O)cc1,?,0.5µM*,-2%,?,-1%,?
O=C(NCc1cccc(C(F)(F)F)c1)c1csc([C@@H]2O[C@H](CO)[C@H](O)[C@H](O)[C@H]2O)n1,i,·,·,i,·,·
CCCN(Cc1cc2cccc(C)c2[nH]c1=O)C(=O)c1cccc(Cl)c1,i,·,·,i,·,·
